Source: PubChem (National Center for Advancing Translational Sciences (NCATS))
This is a sample that favours compounds with a hit; in the whole collection about 2.6% have one here.
Cruzain Triton: blocks cruzain activity in presence of Triton detergent. purified cruzain, Z-FR-AMC fluorescence, 0.01% Triton. P25779. Potency, µM, without a hit: max response, negative = inhibition, most hits filed as inhibitors. 200,000 tested, 0.43% active. AID 1478;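 further: plate controls were neutral wells for no effect and buffer without enzyme for full effect; nearly all actives have a fitted effect of over 40% in size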
Target sequence (P25779 123-467 limits assumed): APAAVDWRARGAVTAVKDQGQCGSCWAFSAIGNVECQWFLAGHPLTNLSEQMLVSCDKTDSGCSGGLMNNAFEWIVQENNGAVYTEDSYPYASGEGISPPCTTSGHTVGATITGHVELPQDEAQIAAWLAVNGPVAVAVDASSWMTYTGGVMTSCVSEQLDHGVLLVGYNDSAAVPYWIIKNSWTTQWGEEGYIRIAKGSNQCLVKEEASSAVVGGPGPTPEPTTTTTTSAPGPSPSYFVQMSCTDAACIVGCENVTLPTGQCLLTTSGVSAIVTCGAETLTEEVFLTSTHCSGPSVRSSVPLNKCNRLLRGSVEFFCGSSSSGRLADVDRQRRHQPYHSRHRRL
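Detergent-containing arm of a paired screen for aggregation-based inhibition: 0.01% Triton X-100 present. Cruzain at 1.5 nM cleaved 2 uM Z-FR-AMC at pH 5.5 with 5 mM DTT; AMC fluorescence gain over 60 s measured activity.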
Cruzain noTriton: blocks cruzain activity in detergent-free assay; purified cruzain, Z-FR-AMC fluorescence, no detergent; AID 1476; P25779; Potency, µM, for inactives: max response, negative = inhibition, usual class: inhibitors; 200,000 tested, 2.3% active;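 further: plate controls were enzyme without inhibitor for no effect and buffer without enzyme for full effect; nearly all actives have a fitted effect of over 40% in size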
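Purified cruzain at 1.5 nM, pre-incubated 15 min with compound at room temperature in 100 mM sodium acetate pH 5.5, 5 mM DTT, 0.00005% Triton X-100. Reaction started with 2 uM Z-FR-AMC; AMC fluorescence increase over 60 s gives rate.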
Numbers without * were called inactive; ? = inconclusive. The call rests on the fitted dose curve; in most records, active means well fitted curve in the direction sought with a large enough effect; inconclusive means small, poorly fitted or top-dose-only effect, or another doubt; inactive means no such curve, though single readings can be large; an effect the other way counts as inactive or inconclusive. Potency means the concentration at half of the fitted maximal effect.

SMILES	Cruzain Triton	Cruzain noTriton
CC(Nc1oc(-c2ccccc2)nc1-c1cccc2ccccc12)c1ccccc1 (stereo unspecified)	-2%	-28%
Cc1cc(-c2ccc(N=Nc3cc(S(=O)(=O)O)c4ccccc4c3N)c(C)c2)ccc1N=Nc1cc(S(=O)(=O)O)c2ccccc2c1N	7.9µM*	?
O=C(NCc1nc2ccccc2[nH]1)c1ccco1	-1%	-7%
NC(=S)N/N=C/c1cc([N+](=O)[O-])ccc1OCCOc1ccccc1	0.25µM*	0.16µM*
N=C1SC(c2ccccc2)C(=O)N1c1ncc(Cc2ccccc2)s1 (stereo unspecified)	2%	7.9µM*
CCCCN(C)CC(O)Cn1cc(/C=C/C(=O)c2ccc(OCC)cc2)c2ccccc21 (stereo unspecified)	-12%	-7%
Cc1cccc(NC(=S)N/N=C/c2ccc(Cl)c([N+](=O)[O-])c2)c1	-3%	32µM*
CCc1ccccc1NC(=O)CCCN1C(=O)COc2ccc(C)cc21	-4%	-5%
CCS(=O)(=O)N1CCCc2cc(C(=O)Nc3cc([N+](=O)[O-])ccc3C)ccc21	-10%	-14%
Cc1c(C(=O)NCCN(C)C)oc2c1-c1nn(Cc3cccc(Cl)c3)cc1CC2	-2%	5%
COc1ccc(CNC(=O)Cn2c(=O)c3cccn3c3ccccc32)cc1	-2%	32µM*
Cc1ccc(NC(=O)Cn2nc(C)c3nn(-c4ccc(Cl)cc4)c(C)c3c2=O)cc1F	1%	-18%
O=C(Nc1nc(-c2ccccc2)cs1)C1COc2ccccc2O1 (stereo unspecified)	-3%	25µM*
COc1ccc(NC(=O)c2ccc3oc(=O)c(S(=O)(=O)c4ccc(C)cc4)cc3c2)cc1OC	3%	9%
CCc1ccc2nc(N3CCN(C(=O)c4ccco4)CC3)sc2c1	-5%	11%
O=C1C(Cl)=C(N2CCOCC2)C(=O)N1c1ccccc1Cl	?	-26%
COc1ccc(CNC(=O)Cn2c(=O)c3cccn3c3cccnc32)cc1	-5%	-16%
Cc1cccc(-n2c(C)cc(C(=O)C(=O)Nc3nncs3)c2C)c1	-2%	-10%
COc1ccc(C2=Nc3cccc4cccc(c34)N2)cc1	-3%	3.2µM*
CC(C)(C)c1ccc(C(=O)Nc2nonc2-c2nc3ccccc3[nH]2)cc1	0%	3.2µM*
Cc1nn(-c2ccccc2)c(N2CCCC2)c1/C=C1\N=C(c2ccccc2)OC1=O	1.6µM*	0.79µM*
Cc1ccc(NS(=O)(=O)c2cc([N+](=O)[O-])ccc2NNC(=S)Nc2cc(C)ccc2C)c(C)c1	-10%	?
CC(=O)Nc1ccc(/C=C/c2nc(-c3ccccc3O)n(-c3ccccc3)n2)cc1	-13%	?
CCOCCCNC(=O)C(c1ccccc1)N(Cc1cccs1)C(=O)c1ccc(NC(C)=O)cc1 (stereo unspecified)	-2%	?
CCOc1ccccc1NC(=S)NC(=O)CCCOc1ccc(Cl)cc1Cl	-2%	20µM*
SMILES	Cruzain Triton	Cruzain noTriton
Cc1ccccc1NC(=O)c1sc2nc3c(c(-c4ccco4)c2c1N)CCC3	-4%	-27%
COc1cccc(C(=O)Oc2cc3c4c(c2)C(C)=CC(C)(C)N4C(=O)C3=O)c1	-4%	14%
Cc1ccc(CC(=O)Nc2nc3ccccc3s2)cc1	-11%	-10%
O=C(Cn1ccc2cc(S(=O)(=O)N3CCCCC3)ccc21)NCCc1ccccc1Cl	-7%	?
COc1cc(NC(=O)c2cc(-c3cccc(Cl)c3)on2)c(OC)cc1Cl	0%	-16%
CC(C)CCNS(=O)(=O)c1ccc(-c2ccc(S(=O)(=O)NCCC(C)C)cc2)cc1	-1%	10µM*
Cc1ccc(Nc2sc(C(=O)c3ccc(F)cc3)c(N)c2S(=O)(=O)c2ccc(C)cc2)cc1	2%	?
CSc1nnc2c(n1)OC=Nc1ccccc1-2	-6%	-7%
CCCCC(C=O)NC(=O)C(CC(C)C)NC(=O)OCc1ccccc1 (stereo unspecified)	0.002µM*	0.0025µM*
N#CC1=C(N)Oc2c(ccc3ccccc23)C1c1cccs1 (stereo unspecified)	-10%	?
COc1cccc(CSc2nc3ccccc3c3nc(CCn4c(C)nc5ccccc54)nn23)c1	2%	?
c1ccc(-n2cnnc2SCc2nc3ccccc3s2)cc1	-5%	10µM*
CCOC(=O)c1c(NC(=O)CSc2nnc(-c3c[nH]c4ccccc34)n2CCOC)sc2c1CCCCC2	1%	-9%
O=C(O)c1ccc2cc(-c3ccc(O)c(C45CC6CC(CC(C6)C4)C5)c3)ccc2c1	?	-14%
Cc1ccc(S(=O)(=O)NC2c3cccc4cccc(c34)C2Sc2nncn2C)cc1 (stereo unspecified)	2%	-8%
CCN1CCN(C(c2cccc(OC)c2)c2c(O)cc(C)n(Cc3ccco3)c2=O)CC1 (stereo unspecified)	2%	?
CC(C)CN(Cc1c(O)ccc2c3c(c(=O)oc12)CCC3)CC(C)C	28µM*	-99%
c1ccc(-c2ccc(CN3C[C@@H]4C(c5ccccc5)C5(c6cccnc6)CC4(C5)[C@H]3c3ccccc3)cc2)cc1 (stereo partly specified)	0%	-1%
O=[N+]([O-])c1cc(S(=O)(=O)N2CCCC2)ccc1N/N=C/c1cccnc1	-2%	7%
CC(Oc1ccccc1)C(=O)Nc1ccc(OCc2cc(=O)n3ccsc3n2)cc1 (stereo unspecified)	-5%	-1%
COc1ccc(CNC(=O)c2ccc3c(c2)N(Cc2cccc(Cl)c2)C(=O)c2ccccc2S3)c(OC)c1	0%	13µM*
Cc1ccc(C)c2sc(NC(=O)c3nc4ccccc4s3)nc12	-1%	10µM*
COC(=O)c1c(-c2ccccc2)csc1NC(=O)c1c(-c2ccccc2)noc1C	-3%	20µM*
O=C(NCCCc1ccccc1)c1ccccc1	5%	1%
Cn1c(C(=O)NCCCN2CCOCC2)cc2c(=O)n(C)c3ccccc3c21	-2%	0%
SMILES	Cruzain Triton	Cruzain noTriton
CCn1c2ccccc2c2cc(/C=N/NC(=O)c3cccc(C)c3)ccc21	7%	7.9µM*
Cc1ccc(C)c(NS(=O)(=O)c2ccc3c(c2)Cc2cc(S(=O)(=O)Nc4cc(C)ccc4C)ccc2-3)c1	-1%	7.9µM*
COc1ccc(OC)c(C2CC(=O)N(c3cccc(C)c3)C3=C2C(=O)OC3)c1 (stereo unspecified)	-2%	-7%
Cc1cc(C(=O)OCC(=O)Nc2ccc(F)cc2[N+](=O)[O-])c2ccccc2n1	-2%	20µM*
O=C(Cn1c(=O)n(Cc2ccc3c(c2)OCO3)c(=O)c2ccccc21)Nc1cccc(Cl)c1	-5%	-24%
COc1ccccc1CNC(=O)c1cccc(-c2ccccc2OC)n1	4%	-8%
CCOC(=O)c1c(NC(=O)/C=C/c2ccc3c(c2)OCO3)sc(C)c1C	3%	2%
O=C(Nc1ccncc1)c1cn(-c2ccccc2)nc1-c1cccs1	-4%	-8%
Cc1nn(CCC(=O)Nc2ccc(Cl)cc2)c(C)c1S(=O)(=O)N1CCCCC1	-3%	?
CCOC(=O)C1CCN(C(=O)c2ccc(OC)cc2OC)CC1	2%	-28%
CCOC(=O)C1=C(C)N=c2s/c(=C\c3cccn3C)c(=O)n2C1c1cccc(OC)c1OC (stereo unspecified)	-9%	?
CCn1c(CC(=O)Nc2ccc(C)c(Cl)c2)nnc1SCC(=O)Nc1nc(C)cs1	9%	?
CCn1c(-c2nonc2NC(=O)c2ccccc2)nc2ccccc21	-3%	4%
